# Test results taken from PubChem BioAssay (Tox21).
# Values joined by “and” are separate entries in the source; they are usually repeats but may differ in a detail not shown here. Identical values can stand only once. Records with an inconclusive call do not appear. Where a call stands in place of a potency, no number is given. The source holds several records for some structures; these can differ, active in one and inactive in another. Active and inactive are the calls of the source. The call rests on the fitted dose curve; in most records, active means well fitted curve in the direction sought with a large enough effect in the repeat runs; inconclusive means weak or mixed curves; inactive means no such curve, though single readings can be large; an effect the other way counts as inactive or inconclusive.
# Columns and labels:
# [1] = Caspase-3/7 induction in HepG2 cells by small molecules, qHTS assay (AID 1346978); further: nearly all actives have a fitted effect of over 15% in size; further: potency means the concentration at half of the fitted maximal effect
# Outline: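 Wild-type HepG2 cells, 2,000/well, settled 5 hr at 37 C and 5% CO2, then compound-treated for 17 hr; caspase-3/7 activity read by luminescent Caspase-Glo 3/7 after 30 min at room temperature.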
# [2] = Caspase-3/7 induction in CHO-K1 cells by small molecules, qHTS cell viability counter screen (AID 1346979); further: nearly all actives have a fitted effect of over 35% in size; further: potency means the concentration at half of the fitted maximal effect
# Outline: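 Cytotoxicity counter screen run in parallel with the caspase-3/7 assay: CHO-K1 cells, 16hr compound treatment at 37C, then CellTiter-Fluor for 1hr before fluorescence reading.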
# [3] = Caspase-3/7 induction in CHO-K1 cells by small molecules, qHTS assay (AID 1346980); further: nearly all actives have a fitted effect of over 15% in size; further: potency means the concentration at half of the fitted maximal effect
# Outline: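 Wild-type CHO-K1 cells exposed to compounds for 17hr at 37 C, 5% CO2. Caspase-3/7 activity then measured by Caspase-Glo 3/7 luminescence after 30min at room temperature.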
# [4] = Caspase-3/7 induction in HepG2 cells by small molecules, qHTS cell viability counter screen (AID 1346981); further: nearly all actives have a fitted effect of over 30% in size; further: potency means the concentration at half of the fitted maximal effect
# Outline: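 Wild-type HepG2 cells, 2,000/well, settled 5 hr at 37 C, 5% CO2 before compound addition. Viability read by CellTiter-Fluor fluorescence, reagent added after 16 hr compound exposure, then 1 hr at 37C, in the same wells as the caspase read.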
# [5] = target: Nuclear receptor subfamily 1 group I member 2 (Homo sapiens) (UniProt O75469); experiment: Human pregnane X receptor (PXR) small molecule agonists, qHTS assay (AID 1346982); further: nearly all actives have a fitted effect of over 35% in size; further: potency means the concentration at half of the fitted maximal effect
# Chain of Nuclear receptor subfamily 1 group I member 2 (Homo sapiens) (O75469 whole entry, looked up): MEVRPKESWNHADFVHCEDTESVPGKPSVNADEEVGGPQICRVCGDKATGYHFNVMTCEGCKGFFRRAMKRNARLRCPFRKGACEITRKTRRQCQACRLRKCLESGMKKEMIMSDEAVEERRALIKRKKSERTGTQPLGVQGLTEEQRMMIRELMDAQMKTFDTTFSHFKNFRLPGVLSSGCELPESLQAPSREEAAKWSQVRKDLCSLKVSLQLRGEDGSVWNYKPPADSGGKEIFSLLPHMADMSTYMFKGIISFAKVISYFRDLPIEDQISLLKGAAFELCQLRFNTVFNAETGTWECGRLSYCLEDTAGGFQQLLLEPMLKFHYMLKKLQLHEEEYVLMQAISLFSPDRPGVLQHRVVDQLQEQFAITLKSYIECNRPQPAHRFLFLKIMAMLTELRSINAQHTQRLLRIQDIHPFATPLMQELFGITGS
# Outline: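 PXR-Luc HepG2 reporter cells (CYP3A4-driven luciferase) in 5% charcoal-stripped FBS medium, plated 5 h before compound addition, then treated 24 h at 37C. Luciferase read by ONE-Glo luminescence after 30 min at room temperature.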
# [6] = target: Nuclear receptor subfamily 1 group I member 2 (Rattus norvegicus) (UniProt Q9R1A7); experiment: Rat pregnane X receptor (rPXR) activation by small molecules, qHTS assay (AID 1346983); conditions: rPXR luciferase reporter cells, One-Glo luminescence, 24 h; max activation: stronger effect = higher value; further: nearly all actives have a fitted effect of over 20% in size; further: potency means the concentration at half of the fitted maximal effect
# Chain of Nuclear receptor subfamily 1 group I member 2 (Rattus norvegicus) (Q9R1A7 whole entry, looked up): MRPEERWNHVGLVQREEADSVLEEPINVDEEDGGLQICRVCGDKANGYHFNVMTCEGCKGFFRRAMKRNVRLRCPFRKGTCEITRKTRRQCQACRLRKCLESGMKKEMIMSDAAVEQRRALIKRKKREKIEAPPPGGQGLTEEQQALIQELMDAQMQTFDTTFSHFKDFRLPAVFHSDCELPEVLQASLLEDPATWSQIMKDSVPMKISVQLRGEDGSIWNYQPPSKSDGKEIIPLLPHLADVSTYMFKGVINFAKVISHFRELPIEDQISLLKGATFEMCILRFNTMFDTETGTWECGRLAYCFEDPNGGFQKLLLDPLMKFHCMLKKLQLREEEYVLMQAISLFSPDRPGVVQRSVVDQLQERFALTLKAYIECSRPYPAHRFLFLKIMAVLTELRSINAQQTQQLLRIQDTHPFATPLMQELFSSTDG
# Outline: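 Cell-based rPXR activation assay: rPXR cells, 2,000 per well, rested 5hr at 37 C, then exposed to compounds in DMSO for 24 hr at 37 C. Luciferase activity read by One-Glo luminescence after 30 min at room temperature.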
# [7] = target: Nuclear receptor subfamily 1 group I member 2 (Homo sapiens) (UniProt O75469); experiment: CYP3A4 induction through human pregnane X receptor (PXR) by small molecules, qHTS assay (AID 1346984); further: nearly all actives have a fitted effect of over 40% in size; further: potency means the concentration at half of the fitted maximal effect
# Outline: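 DPX-2 HepG2 cells carrying a PXR response element and CYP3A4-promoter luciferase construct, treated with compounds 24 hr at 37C. Then P450-Glo CYP3A4 Luciferin-IPA substrate (3uM final) for 3 hr at 37C, One-Glo added, luminescence read.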
# [8] = target: Nuclear receptor subfamily 1 group I member 2 (Homo sapiens) (UniProt O75469); experiment: Human pregnane X receptor (PXR) activation by small molecules, qHTS assay (AID 1346985); further: nearly all actives have a fitted effect of over 40% in size
# Outline: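 DPX-2 cells (HepG2 co-transfected with a PXR response element and a CYP3A4-promoter luciferase construct) were seeded at 2,000 per well, rested 5 hr at 37C, then exposed to DMSO-dissolved compounds for 24 hr. Activation was read as luciferase luminescence.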
# [9] = target: Cytochrome P450 2D6 (Homo sapiens) (UniProt P10635); experiment: Cytochrome P450 Family 2 Subfamily D Member 6 (CYP2D6) small molecule antagonists: luciferase reporter qHTS assay (AID 1671196); further: nearly all actives have a fitted effect of over 50% in size; further: potency means the concentration at half of the fitted maximal effect
# Chain of Cytochrome P450 2D6 (Homo sapiens) (P10635 whole entry, looked up): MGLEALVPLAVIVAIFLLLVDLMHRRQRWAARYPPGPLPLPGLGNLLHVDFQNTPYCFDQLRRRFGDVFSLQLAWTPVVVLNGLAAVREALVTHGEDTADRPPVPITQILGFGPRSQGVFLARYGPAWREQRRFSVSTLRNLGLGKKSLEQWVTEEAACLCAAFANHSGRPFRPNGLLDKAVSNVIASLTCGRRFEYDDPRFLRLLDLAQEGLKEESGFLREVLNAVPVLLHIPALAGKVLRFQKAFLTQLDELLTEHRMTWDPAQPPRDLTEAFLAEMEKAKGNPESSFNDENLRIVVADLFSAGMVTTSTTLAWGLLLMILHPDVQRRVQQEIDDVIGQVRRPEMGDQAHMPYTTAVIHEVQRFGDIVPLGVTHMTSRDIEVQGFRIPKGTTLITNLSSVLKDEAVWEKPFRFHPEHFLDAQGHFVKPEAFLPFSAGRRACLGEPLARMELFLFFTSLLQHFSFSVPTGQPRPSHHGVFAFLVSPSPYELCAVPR
# Outline: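 Cell-free P450-Glo system: CYP2D6 with proluciferin substrate was pre-incubated with compound for 10 min, then reacted with NADPH regeneration for 1 h at room temperature. Luciferin product was detected after 20 min, and data were reported as relative luminescence units.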
# [10] = target: Cytochrome P450 2C19 (Homo sapiens) (UniProt P33261); experiment: Cytochrome P450 Family 2 Subfamily C Member 19 (CYP2C19) small molecule antagonists: luciferase reporter qHTS assay (AID 1671197); further: nearly all actives have a fitted effect of over 65% in size; further: potency means the concentration at half of the fitted maximal effect
# Chain of Cytochrome P450 2C19 (Homo sapiens) (P33261 whole entry, looked up): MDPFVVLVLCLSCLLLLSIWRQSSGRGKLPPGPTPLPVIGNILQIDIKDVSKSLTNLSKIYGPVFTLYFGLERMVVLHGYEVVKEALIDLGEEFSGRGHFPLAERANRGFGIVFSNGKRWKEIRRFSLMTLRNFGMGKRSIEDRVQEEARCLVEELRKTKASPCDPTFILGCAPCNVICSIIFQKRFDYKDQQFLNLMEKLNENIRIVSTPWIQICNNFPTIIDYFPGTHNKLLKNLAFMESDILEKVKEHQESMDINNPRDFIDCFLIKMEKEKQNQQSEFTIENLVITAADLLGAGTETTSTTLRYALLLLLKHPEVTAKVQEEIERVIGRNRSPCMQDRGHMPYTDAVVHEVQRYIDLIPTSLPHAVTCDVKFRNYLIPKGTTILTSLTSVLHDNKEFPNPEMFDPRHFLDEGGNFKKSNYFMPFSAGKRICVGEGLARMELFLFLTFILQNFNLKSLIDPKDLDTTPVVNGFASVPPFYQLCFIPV
# Outline: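 Light output is proportional to CYP2C19 activity: proluciferin substrate is converted to luciferin, then detected by a luciferin detection reagent that also stops the 1 h, 37C NADPH-driven reaction. Ketoconazole serves as positive control.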
structure (smiles),measurement,setting,value
CCCCCCCCCCCCCCCC[N+](C)(C)Cc1ccccc1,Potency,[1],70.8 µM (active) and inactive
same,Potency,[2],50.1 µM (active) and 39.3 µM (active) and 29.8 µM (active)
same,Potency,[3],inactive
same,Potency,[4],62.2 µM (active)
same,Potency,[5],inactive
same,max activation,[6],-17.4% (inactive)
same,Potency,[7],inactive
same,outcome,[8],inactive
same,Potency,[9],923 nM (active) and 406 nM (active) and 389 nM (active)
same,Potency,[10],32.7 µM (active) and 51.2 µM (active) and 27.5 µM (active)
C1=CC2C3C=CC(C3)C2C1 (centres undefined),Potency,[1],inactive
same,Potency,[2],inactive
same,Potency,[3],inactive
same,Potency,[4],inactive
same,Potency,[9],6.99 µM (active)
same,Potency,[10],inactive
CN1[C@@H]2CC(OC(=O)[C@H](CO)c3ccccc3)C[C@H]1[C@@H]1O[C@@H]12 (some centres undefined),Potency,[2],inactive
same,Potency,[3],inactive
same,Potency,[4],inactive
same,Potency,[5],inactive
same,max activation,[6],6.06% (inactive) and -0.026% (inactive)
same,outcome,[8],inactive
CC1(C)S[C@@H]2[C@H](NC(=O)[C@H](N)c3ccccc3)C(=O)N2[C@H]1C(=O)O,Potency,[1],inactive
same,Potency,[2],inactive
same,Potency,[3],inactive
same,Potency,[4],inactive
same,Potency,[5],inactive
same,Potency,[9],44.5 µM (active) and inactive
same,Potency,[10],inactive
NC(=O)n1c(O)c(C(=O)c2cccs2)c2cc(Cl)ccc21,Potency,[1],inactive
same,Potency,[3],inactive
same,max activation,[6],4.95% (inactive)
same,Potency,[7],28.2 µM (active)
same,Potency,[9],inactive
COc1ccc2c(c1)c(CC(=O)O)c(C)n2C(=O)c1ccc(Cl)cc1,Potency,[1],inactive
same,Potency,[2],61.5 µM (active)
same,Potency,[3],inactive
same,Potency,[5],inactive
same,Potency,[9],35.8 µM (active) and inactive
same,Potency,[10],inactive
Nc1ccc2c(c1)CN1C(=O)c3ccccc3C1=N2,caspase activation,[1],-14.3% [at 19 µM] (inactive)
same,caspase-3/7 activation,[3],-7.02% [at 19 µM] (inactive)
same,Potency,[5],0.073 µM (active)
same,Potency,[9],6.01 µM (active)
same,Potency,[10],3.01 µM (active)
Cc1cc(=O)oc2cc(O)ccc12,Potency,[1],inactive
same,Potency,[3],inactive
same,Potency,[4],inactive
same,Potency,[5],inactive
same,max activation,[6],-6.81% (inactive)
same,Potency,[7],inactive
same,outcome,[8],inactive
same,Potency,[9],inactive
same,Potency,[10],inactive
O=C1NS(=O)(=O)c2ccccc21,Potency,[1],inactive
same,Potency,[2],inactive
same,Potency,[3],inactive
same,Potency,[4],inactive
same,max activation,[6],-1.81% (inactive)
CC(C)c1c(C(=O)Nc2ccccc2)c(-c2ccccc2)c(-c2ccc(F)cc2)n1CC[C@@H](O)C[C@@H](O)CC(=O)O,Potency,[1],26.3 µM (active)
same,Potency,[3],inactive
same,Potency,[4],inactive
COc1cccc(O)c1O,Potency,[1],inactive
same,Potency,[2],63.5 µM (active)
same,Potency,[3],inactive
same,Potency,[5],25.3 µM (active)
same,Potency,[10],58.6 µM (active)
CC/C(=C(\c1ccccc1)c1ccc(OCCN(C)C)cc1)c1ccccc1,Potency,[1],27.5 µM (active) and 54.4 µM (active) and 61.1 µM (active)
same,Potency,[2],54.4 µM (active) [middle of 4 runs]
same,Potency,[3],24.5 µM (active) and inactive
same,Potency,[4],61.1 µM (active) [middle of 4 runs]
same,max activation,[6],-0.827% (inactive)
Nc1ccc([N+](=O)[O-])cc1O,Potency,[1],inactive
same,Potency,[2],40.9 µM (active)
same,Potency,[3],inactive
same,Potency,[4],48.6 µM (active)
same,Potency,[5],61.1 µM (active)
same,Potency,[10],6.33 µM (active)
O=C(O)c1ccccc1,Potency,[1],inactive
same,Potency,[2],inactive
same,Potency,[3],inactive
same,Potency,[4],inactive
same,Potency,[5],inactive
same,Potency,[9],37.4 µM (active) and inactive
same,Potency,[10],33.3 µM (active) and 3.47 µM (active) and inactive
C=C1CC[C@H](O)C/C1=C\C=C1/CCC[C@]2(C)[C@@H]([C@H](C)CCCC(C)C)CC[C@@H]12,Potency,[2],48.1 µM (active)
same,Potency,[4],inactive
same,Potency,[5],17.1 µM (active)
same,max activation,[6],1.13% (inactive)
same,Potency,[7],inactive
same,Potency,[9],inactive
same,Potency,[10],35.3 µM (active)
CC1(C)O[C@@H]2C[C@H]3[C@@H]4CCC5=CC(=O)C=C[C@]5(C)[C@@]4(F)[C@@H](O)C[C@]3(C)[C@]2(C(=O)CO)O1,Potency,[1],inactive
same,Potency,[2],inactive
same,Potency,[3],inactive
same,Potency,[4],inactive
same,Potency,[6],12.6 µM (active)
same,Potency,[9],31.9 µM (active) and inactive
same,Potency,[10],inactive
COc1ccc(C(Cl)=C(c2ccc(OC)cc2)c2ccc(OC)cc2)cc1,Potency,[1],inactive
same,Potency,[2],inactive
same,Potency,[3],inactive
same,Potency,[4],inactive
same,Potency,[9],inactive
same,Potency,[10],7.93 µM (active) and 12.6 µM (active) and 4.36 µM (active)
C1CCC(C(CC2CCCCN2)C2CCCCC2)CC1 (centres undefined),Potency,[1],33.5 µM (active)
same,Potency,[4],29.8 µM (active)
same,Potency,[5],6.68 µM (active)
same,max activation,[6],-20.4% (inactive)
same,Potency,[7],inactive
same,outcome,[8],inactive
same,Potency,[9],1.1 µM (active)
same,Potency,[10],24.5 µM (active)
CC(=O)Nc1c(I)c(NC(C)=O)c(I)c(C(=O)O)c1I,Potency,[1],inactive
same,Potency,[2],inactive
same,Potency,[3],inactive
same,Potency,[4],inactive
same,Potency,[5],24.3 µM (active) and inactive
same,Potency,[9],inactive
same,Potency,[10],inactive and 79.6 µM (active)
O=CC(=O)c1ccccc1,Potency,[1],inactive
same,Potency,[3],inactive
same,Potency,[4],inactive
same,Potency,[5],inactive
same,Potency,[9],12.6 µM (active)
same,Potency,[10],35.6 µM (active)
Nc1ccc(O)c([N+](=O)[O-])c1,Potency,[1],inactive
same,Potency,[2],47.1 µM (active)
same,Potency,[3],inactive
same,Potency,[4],61.1 µM (active)
same,Potency,[5],19.3 µM (active)
same,Potency,[10],22.2 µM (active)
C/C=C/C=C/C(=O)O,Potency,[1],inactive
same,Potency,[2],inactive
same,Potency,[3],inactive
same,Potency,[4],inactive
same,max activation,[6],0.352% (inactive)
CN[C@H]1CC[C@@H](c2ccc(Cl)c(Cl)c2)c2ccccc21,Potency,[1],13.3 µM (active)
same,Potency,[2],29.8 µM (active)
same,Potency,[4],29.8 µM (active)
same,max activation,[6],8.99% (inactive)
same,Potency,[9],1.55 µM (active)
same,Potency,[10],3.89 µM (active)
COc1ccc(CN(CCN(C)C)c2ccccn2)cc1,Potency,[1],inactive
same,Potency,[2],inactive
same,Potency,[3],inactive
same,Potency,[4],inactive
same,Potency,[5],inactive
same,Potency,[10],9.94 µM (active) and 32.8 µM (active) and 21.9 µM (active)
